Screens deposited in PubChem by Broad Institute.
C diff growth: inhibitors of Clostridium difficile growth | Clostridium difficile clinical isolate growth, OD600, 24 h; hits give low values | growth activity, negative = inhibition, % at 16 µg/mL (by protocol) | hit rate 0.25% among 86,000 | AID 1259249;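 active = mean growth activity at or below -80% and every replicate also at or below -80%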;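 note: 0% = DMSO wells and -100% = levofloxacin 16 µg/mL wells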
Pf Dd2 inh: inhibitors of Plasmodium falciparum Dd2 growth | P. falciparum Dd2 growth, SYBR Green, 72 h; hits give low values | activity change, % at 10 µM | hit rate 2.3% among 94,000; in the data active = activity change below about -80%
T cruzi growth-1: T. cruzi proliferation inhibition | T. cruzi beta-gal in NIH3T3, GalScreen luminescence, 90 h | inhibition, % at 8.34 µM | hit rate 5.9% among 77,000 | AID 624255;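 active = mean inhibition above about 93%, with at least 55% of replicates each passing it, limit read from the data, passing the limit was not always enough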
T cruzi growth-2: blocks T. cruzi growth in NIH3T3 host cells; hit rate 72% among 5,600; AID 651739; inhibition, % at 8.35 µM; T. cruzi beta-gal in NIH3T3, GalScreen luminescence, 90 h; shares compounds with T cruzi growth-1;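 active = mean replicate inhibition above about 95% and at least 55% of replicates individually reaching it, limit read from the data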
T cruzi growth-3: blocks T. cruzi growth in NIH3T3 host cells. inhibition, % at 2.09 µM. AID 651740. T. cruzi beta-gal in NIH3T3, GalScreen luminescence, 90 h. hit rate 21% among 5,600. shares compounds with T cruzi growth-1;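 active = mean inhibition above about 95%, with at least 55% of replicates also reaching it, limit read from the data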;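 note: plate controls were neutral control median for no effect and positive control median for full effect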
3T3 cytotox: kills mouse NIH/3T3 fibroblasts; shares compounds with T cruzi growth-1; NIH/3T3 viability, CellTiter-Glo ATP luminescence, 90 h; cytotoxicity (signal decrease), % at 8.35 µM; hit rate 14% among 5,600;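 active = mean signal decrease across replicates above about 35% based on untreated-well scatter, with enough replicates individually passing, limit read from the data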;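 note: 0% = median of neutral control wells and 100% = median of positive control wells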
3T3 cytotox 2: NIH/3T3 (mouse) viability loss; shares compounds with T cruzi growth-1; NIH/3T3 viability, CellTiter-Glo ATP luminescence, 90 h; inhibition, % at 24.9 µM; hit rate 56% among 5,600; AID 651744;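 active = mean loss of cell viability signal at or above a set limit, and enough replicates individually reaching it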;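 note: 0% = median of neutral control wells and 100% = median of positive control wells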
Numbers without * were called inactive; ! = not active in a repeat. Sampled rows, rich in hits. Any-hit rate of the full collection: about 6.7%.

For C[C@H](CO)N1C[C@H](C)[C@H](CN(C)C(=O)Nc2ccc(F)cc2)OCCCC[C@H](C)Oc2ccc(NC(=O)NC3CCCCC3)cc2C1=O the results were C diff growth -3, Pf Dd2 inh 5, T cruzi growth-1 102*, T cruzi growth-2 106*, T cruzi growth-3 71, 3T3 cytotox 12 and 3T3 cytotox 2 11.
For C[C@H]1CN([C@@H](C)CO)C(=O)c2cc(C#Cc3cccc(F)c3)cnc2O[C@H]1CN(C)CC1CCCC1 the results were C diff growth 19 and Pf Dd2 inh -68.
CC=Cc1ccc2n(c1=O)C[C@@H]1[C@@H](CO)[C@H](C(=O)NCCc3cn(C)cn3)N(C(=O)C3CC3)[C@H]21 (mixture of isomers) was read as C diff growth -1, Pf Dd2 inh 0 and T cruzi growth-1 30.
Screening O=C(CCN1CCCCC1)NCC[C@H]1CC[C@H](NC(=O)Nc2ccc(F)cc2)[C@@H](CO)O1 returned C diff growth -5, Pf Dd2 inh 9 and T cruzi growth-1 -50.
`O=C(C[C@H]1C[C@H]2c3cc(NC(=O)c4ccc5c(c4)OCO5)ccc3O[C@H]2[C@H](CO)O1)NC1CCCC1` gave Pf Dd2 inh -10 and T cruzi growth-1 2.
`CO[C@@H]1CN(C)C(=O)c2ccc(NS(=O)(=O)c3ccc(C)cc3)cc2OC[C@@H](C)N(Cc2nccs2)C[C@@H]1C` gave Pf Dd2 inh -7 and T cruzi growth-1 45.
`COc1ccccc1NC(=O)N1CC[C@H]2[C@@H]1c1cc(C#Cc3ccc(F)cc3)ccc1N(C)[C@H]2CO` gave C diff growth 3, Pf Dd2 inh -78, T cruzi growth-1 108*, T cruzi growth-2 106*, T cruzi growth-3 116*, 3T3 cytotox 3 and 3T3 cytotox 2 5.
For COc1ccc2c3c(n(C)c2c1)[C@H](CO)N(Cc1cccc(F)c1)CC31CCN(C)CC1 the results were C diff growth 12 and Pf Dd2 inh -47.
CCCC#Cc1ccc([C@@H]2[C@@H](CO)N3CCCCN(S(C)(=O)=O)C[C@H]23)cc1 was read as C diff growth -1, Pf Dd2 inh 20 and T cruzi growth-1 11.
Screening O=C(Nc1cccc(F)c1)N1CCCCN2[C@@H](CO)[C@@H](c3ccc(-c4ccncc4)cc3)[C@@H]2C1 returned C diff growth 11, Pf Dd2 inh -58, T cruzi growth-1 inconclusive, T cruzi growth-2 104*, T cruzi growth-3 83, 3T3 cytotox 23 and 3T3 cytotox 2 43*.
Screening COc1ccc(S(=O)(=O)N(C)C[C@@H]2OCCCC[C@@H](C)Oc3ccc(NC(=O)Nc4ccc(F)cc4)cc3C(=O)N([C@H](C)CO)C[C@@H]2C)cc1 returned C diff growth 8, Pf Dd2 inh -80 and T cruzi growth-1 52.
`OC[C@@H]1Nc2ccc(C#Cc3ccc(F)cc3)cc2[C@H]2[C@@H]1CCN2Cc1ccc2c(c1)OCO2` gave C diff growth -3, Pf Dd2 inh -71, T cruzi growth-1 142*, T cruzi growth-2 109*, T cruzi growth-3 108*, 3T3 cytotox 41* and 3T3 cytotox 2 104*.
O=C(Nc1ccccc1F)N1CCCCN2[C@H](C1)[C@@H](c1ccc(-c3cccnc3)cc1)[C@@H]2CO was read as C diff growth -6, Pf Dd2 inh 11 and T cruzi growth-1 71.
CN(C)C(=O)c1ccc(-c2ccc([C@H]3[C@@H](CO)N4CCCCN(C(=O)C5CCC5)C[C@@H]34)cc2)cc1 was read as C diff growth 1, Pf Dd2 inh 26, T cruzi growth-1 106*, T cruzi growth-2 102*, T cruzi growth-3 89, 3T3 cytotox 9 and 3T3 cytotox 2 27.
Screening COc1cccc(CNC(=O)C[C@H]2CC[C@H](NS(=O)(=O)c3ccccc3OC)[C@H](CO)O2)c1 returned C diff growth -2, Pf Dd2 inh -7 and T cruzi growth-1 63.
For COc1ccc(C#Cc2ccc3c(c2)[C@@H]2[C@@H](CCN2C(=O)c2ccncc2)[C@@H](CO)N3)cc1 the results were C diff growth -18, Pf Dd2 inh -68, T cruzi growth-1 122*, T cruzi growth-2 105*, T cruzi growth-3 57, 3T3 cytotox -18 and 3T3 cytotox 2 13.
`C[C@H](CO)N1C[C@H](C)[C@H](CN(C)C(=O)NC2CCCC2)Oc2ncc(-c3ccccc3F)cc2C1=O` gave C diff growth -2, Pf Dd2 inh 40 and T cruzi growth-1 7.
CC(C)NC(=O)N1[C@@H](C#N)[C@@H](c2ccc(C#CC3CCCCC3)cc2)[C@@H]1CO was read as C diff growth -14, Pf Dd2 inh -8 and T cruzi growth-1 63.
`CC1C=NC(S(=O)(=O)N2CC[C@@H]3[C@H]2c2cc(-c4ccccc4)ccc2N(C)[C@H]3CO)=N1` (stereo not given in full) gave C diff growth 0, Pf Dd2 inh 11, T cruzi growth-1 inconclusive, T cruzi growth-2 101*, T cruzi growth-3 84, 3T3 cytotox -2 and 3T3 cytotox 2 -11.
Screening CO[C@H]1CN(C)C(=O)c2ccc(NC(=O)C3CC3)cc2OC[C@@H](C)N(C(=O)C2CCCCC2)C[C@H]1C returned C diff growth -3, Pf Dd2 inh -20 and T cruzi growth-1 -26.
`CO[C@@H]1CN(C)C(=O)c2cc(NC(=O)c3nc4ccccc4s3)ccc2OC[C@H](C)N(Cc2ccncc2)C[C@H]1C` gave C diff growth -4 and T cruzi growth-1 88.
For Cn1cnc(CCNC(=O)C[C@@H]2CC[C@H]3[C@@H](COC[C@@H](O)CN3C(=O)Nc3ccc(C(F)(F)F)cc3)O2)c1 the results were C diff growth 31, Pf Dd2 inh -15, T cruzi growth-1 107*, T cruzi growth-2 -33, T cruzi growth-3 5, 3T3 cytotox 6 and 3T3 cytotox 2 15.
COc1cccc(S(=O)(=O)N2CCCCN3[C@H](C2)[C@@H](c2ccc(-c4cccnc4)cc2)[C@@H]3CO)c1 was read as C diff growth -2, Pf Dd2 inh -65, T cruzi growth-1 114*, T cruzi growth-2 112*, T cruzi growth-3 84, 3T3 cytotox 23 and 3T3 cytotox 2 51*.
